FLuc inh: qHTS Assay for Inhibitors of Firefly Luciferase. Luciferin 4-monooxygenase (Photinus pyralis), P08659. purified firefly luciferase, luminescence, 8 min. Potency, µM (highest dose often 57.1 µM), for inactives: at the top dose activity change, negative = inhibition, actives largely listed as inhibitors. 72,000 compounds, 2.2% hits. AID 411, 2009; further: nearly all actives have a fitted effect of over 40% in size
Target sequence (P08659 whole entry, looked up): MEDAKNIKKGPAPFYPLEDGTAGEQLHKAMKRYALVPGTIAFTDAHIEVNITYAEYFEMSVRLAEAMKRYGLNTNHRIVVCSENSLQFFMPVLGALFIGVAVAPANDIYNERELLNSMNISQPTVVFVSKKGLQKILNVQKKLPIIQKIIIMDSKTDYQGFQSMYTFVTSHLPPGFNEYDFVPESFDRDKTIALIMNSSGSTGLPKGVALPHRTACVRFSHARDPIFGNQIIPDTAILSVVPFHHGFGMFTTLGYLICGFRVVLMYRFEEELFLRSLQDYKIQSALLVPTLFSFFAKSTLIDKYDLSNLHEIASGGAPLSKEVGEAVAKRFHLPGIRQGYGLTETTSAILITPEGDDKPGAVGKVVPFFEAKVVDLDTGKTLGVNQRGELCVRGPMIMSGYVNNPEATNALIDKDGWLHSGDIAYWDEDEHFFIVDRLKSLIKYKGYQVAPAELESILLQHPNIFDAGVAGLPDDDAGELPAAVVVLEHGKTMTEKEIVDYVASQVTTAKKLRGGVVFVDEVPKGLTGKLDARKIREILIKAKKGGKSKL
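Firefly luciferase (PKLight detection mix) with 10 uM ATP in pH 7.2 imidazole buffer (KCl, MgCl2, Tween 20, BSA). Compounds tested across a concentration series (qHTS). Luminescence read after 8 min at ambient temperature.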
p53ts 32C tox: qHTS Screen for Compounds that Selectively Target Cancer Cells with p53 Mutations: Cytotoxicity of p53ts Cells at the Permissive Temperature | H1299-p53A138V at 32C, ATP luminescence viability, 24 h | Potency, µM (highest dose often 46.1 µM), inactives show top-dose activity change, negative = cytotoxicity, usual class: cytotoxic | 130,000 compounds, 0.93% hits | AID 924, 2007;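 further: 0% = DMSO and -100% = full killing by reference compound; nearly all actives have a fitted effect of over 55% in size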
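H1299-p53 A138V cells (temperature-sensitive p53) exposed 24 h to up to 46 uM compound at 32C, where p53 is wild-type in conformation. Viability read as ATP luminescence and normalised to DMSO and 100 uM tamoxifen. AC50 fitted with the Hill equation.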
p53ts 39C kill: qHTS Screen for Compounds that Selectively Target Cancer Cells with p53 Mutations: Cytotoxicity of p53ts Cells at the Nonpermissive Temperature; AID 902, 2007; Potency, µM (highest dose often 46.1 µM), for inactives: at the highest dose activity change, negative = cell killing, usual class: cytotoxic; 130,000 compounds, 1.5% hits; H1299-p53A138V viability at 39C, ATP luminescence, 24 h; further: nearly all actives have a fitted effect of over 55% in size
The depositor's hits bear a star; ? = inconclusive; nt = not tested or not shown; [ ] = another dose, or the depositor's remark. Sampled rows, rich in hits. Any-hit rate of the full collection: about 2.5%. The call rests on the fitted dose curve; in most records, active means well fitted curve in the direction sought with a large enough effect; inconclusive means small, poorly fitted or top-dose-only effect, or another doubt; inactive means no such curve, though single readings can be large; an effect the other way counts as inactive or inconclusive. Unless noted, on the % scale 0 is the no-effect control and ±100 the full control effect; potency means the concentration at half of the fitted maximal effect.

SMILES	FLuc inh	p53ts 32C tox	p53ts 39C kill
Cc1cc(=O)n2[nH]c(-c3ccc(F)cc3)nc2n1	13µM*	13µM*	10µM*
CCc1ccccc1Nc1nn2c(=O)c3ccc(C(=O)Nc4ccc(OC)cc4)cc3nc2s1	nt	?	-4%
O=C(c1ccco1)N1CCN(c2nc3ccc(Cl)cc3s2)CC1	nt	0%	-25%
CCC(=O)Nc1cccc(-c2nc3ccccc3c(=O)o2)c1	?	13µM*	10µM*
CN1[C@@H]2CC(OC(=O)[C@H](CO)c3ccccc3)C[C@@H]1[C@H]1O[C@H]12 (stereo partly drawn)	2%	nt	nt
Cc1ccc(CSCCNC(=O)C2CCN(S(=O)(=O)Cc3ccccc3)CC2)cc1	nt	2%	5%
Clc1ccc(CSCCc2ccncc2)cc1Cl	1%[11.4 µM]	4%[9.22 µM]	-16%[9.22 µM]
CC(C)c1ccc2oc(-c3ccc(N)cc3)nc2c1	1.3µM*	6.3µM*	6.3µM*
O=c1c2ccccc2nc(N2CCN(c3cccc(Cl)c3)CC2)n1-c1ccccc1	nt	10%	6%
Nc1ccc(N=Nc2ccc(-c3ccc(O)cc3)cc2)c2ccc(S(=O)(=O)O)cc12	3.2µM*	1%[9.22 µM]	3%[9.22 µM]
CC12C=C(/C=C/CCc3ccco3)C(C)(C1)C(CCc1ccco1)CC2=O (stereo not drawn)	nt	7%[9.22 µM]	19%[9.22 µM]
CCCCCCCC[N+](CCCCCCCC)(CCCCCCCC)CCCCCCCC	nt	?	16µM*
CCCc1nn2c(=O)cc(COC(=O)C3CCCCC3)nc2s1	nt	-6%	12%
Cc1ccc(C(=O)Nc2ccc3nc(SCC(=O)N4CCc5ccccc54)sc3c2)cc1	nt	-21%	-1%
O=C(Cc1ccc(Cl)cc1)Nc1ccc2oc(-c3ccc(F)cc3)nc2c1	nt	-12%	-5%
CCN(CC)c1ccc(C(=O)Nc2cccc(F)c2)cc1	10µM*	13µM*	?
CCOC(=O)c1c(C)c(C(=O)Nc2ccc3c(c2)OCO3)c(C)n1C	-5%	4%	0%
Cc1cccc2cccnc12	nt	-15%[1.84 µM]	0%
CCOC(=O)c1nn(-c2cc(C(=O)OC)cc(C(=O)OC)c2)cc1O	2%	-8%	-7%
Oc1[nH]c2ccccc2c1C1=NCCCC1	-3%	10%	15%
FC(F)(F)c1cccc(Nc2nc3nonc3nc2Nc2ccc(Cl)cc2)c1	nt	?	16µM*
O=C(O)/C=C\C(=O)Nc1ccc2c(c1)-c1ccccc1C2	1%[11.4 µM]	5%[9.22 µM]	5%[9.22 µM]
CCc1ccc(NC(=O)c2cc3ccccn3n2)cc1	nt	6.3µM*	3.2µM*
O=C(CCCCCN1C(=O)c2ccccc2C1=O)NCc1ccco1	-1%	-3%	-3%
COC(=O)c1cccc(NC(=O)c2nsc3ccccc23)c1	nt	2.5µM*	6.3µM*
SMILES	FLuc inh	p53ts 32C tox	p53ts 39C kill
O=C(O)CN(CCN(CC(=O)O)CC(=O)O)CC(=O)O.[Cu]	0%[11.4 µM]	-1%[9.22 µM]	10%[9.22 µM]
CCCCn1cc(S(=O)(=O)c2ccc(OC)cc2)c(=O)c2cc(CC)ccc21	nt	14%	-13%
CCN1CCCC1CNC(=O)c1ccc(-n2c(=O)c(=O)[nH]c3ccccc32)cc1 (stereo not drawn)	nt	-7%	-7%
COc1ncc2nc(-c3ccccc3)c(=O)n(C3CC3)c2n1	2%[11.4 µM]	10%	1%
c1ccc2c(c1)CCN(c1nc3cc4c(cc3s1)OCCO4)C2	0.32µM*	1.6µM*	2µM*
COc1ccc(CNc2ncnc3ccc(-c4c(C)noc4C)cc23)c(OC)c1	0%[2.29 µM]	11%	-25%
CCc1ccccc1OC[C@@H](O)CN[C@H]1CCCc2ccccc21	-14%	32µM*	20µM*
COc1ccccc1-c1nnc(NC(=O)c2ccc(S(=O)(=O)N(C)C)cc2)o1	-4%	-30%	?
CCCNc1ncnc2c1cnn2-c1ccc(OC)cc1	7.9µM*	nt	nt
O=Nc1c(-c2c(O)[nH]c3cc(Br)ccc23)[nH]c2ccccc12	nt	13µM*	13µM*
O=C1c2ccccc2C(Cc2ccncc2)(Cc2ccncc2)c2ccccc21	0%	-4%	-7%
Clc1ccc(-c2nc3nc4ccccc4nc3n2Cc2ccco2)cc1	-3%	-5%	-1%
CC(C)c1ccc2oc(-c3ccc(NC(=O)c4ncn[nH]4)cc3)nc2c1	10µM*	-12%	-9%
Nc1ccn([C@H]2CC[C@H](CO)O2)c(=O)n1	0%	nt	nt
CO[C@@H]1/C=C\O[C@]2(C)Oc3c(C)c(O)c4c(O)c(cc(O)c4c3C2=O)NC(=O)/C(C)=C\C=C/[C@H](C)[C@@H](O)[C@H](C)[C@H](O)[C@H](C)[C@H](OC(C)=O)[C@@H]1C	0%[11.4 µM]	-7%[9.22 µM]	-2%[9.22 µM]
CSc1ccc(NC(=O)[C@H]2CCCC[C@@H]2C(=O)O)cc1	1%[11.4 µM]	-5%[9.22 µM]	5%[9.22 µM]
O=C(Cn1c(=O)n2nc(-c3ccccc3)nc2c2ccccc21)Nc1ccccc1C(F)(F)F	nt	1%	14%
COc1ccccc1N1CCN(Cc2nc(-c3cc(OC)c(OC)c(OC)c3)no2)CC1	nt	2%	-10%
CS(=O)(=O)Nc1cccc(-c2cncnc2NCc2cccnc2)c1	2%[2.29 µM]	11%	11%
O=S1(=O)N=C(Nc2ccc(N3CCOCC3)cc2)c2ccccc21	13µM*	-13%	-12%
C=CCn1c(-c2cccs2)nc2nc3ccccc3nc21	20µM*	?	?
Cc1occc1C(=O)Nc1cccc2ccccc12	25µM*	-26%	-25%
O=C(CC(SCCO)c1ccc(F)cc1)c1ccco1 (stereo not drawn)	-3%	-5%	-10%
CN(C)c1ccc(-c2ccc3ncnc(NC4CC4)c3c2)cc1	-1%[2.29 µM]	-5%	-10%
CCN(CC)c1cc(C)c2cc(NC(=O)c3cccc(F)c3)ccc2n1	nt	-18%	-6%
SMILES	FLuc inh	p53ts 32C tox	p53ts 39C kill
Cc1ccc(OCC(=O)Nc2cccc(O)c2)cc1C	16µM*	-15%	-28%
CCCCCCc1ccc(-c2ncc(N)cn2)cc1	-16%	3%	-3%
CCc1ccc(C(=O)c2cn(CC(=O)Nc3ccc(Cl)cc3)c3cc4c(cc3c2=O)OCO4)cc1	nt	11%	-19%
O=c1cc(-c2ccccc2)nc2cc(-c3ccc(F)cc3)[nH]n12	nt	-20%	10µM*
N#CC(=NCCO)C1=C(O)c2ccccc2C1=O	0%[11.4 µM]	?	-16%[9.22 µM]
C=CCOCC/C=C1/c2ccccc2C(OC)C1C (stereo not drawn)	nt	-8%[9.22 µM]	2%[9.22 µM]
Cc1cc2nc(-c3ccc(SCC(=O)N4CCN(C(=O)c5ccco5)CC4)nc3)[nH]c2cc1C	0.63µM*	6.3µM*	5µM*

Bioassay records: PubChem BioAssay, National Center for Advancing Translational Sciences (NCATS)
